Results filed as inconclusive are left out. The source made the active and inactive calls. Unless noted, calls come from the whole dose curve; as a rule, active = well fitted curve in the direction sought with a large enough effect; inconclusive = small, poorly fitted or top-dose-only effect, or another doubt; inactive = no such curve, though single readings can be large; an effect the other way counts as inactive or inconclusive.
Assays:
[1] = molecular target: Ubiquitin carboxyl-terminal hydrolase 1 (Homo sapiens) (UniProt O94782); test: Inhibitors of USP1/UAF1: Pilot qHTS (AID 504865);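 note: rhodamine fluorescence freed from ubiquitin-rhodamine substrate followed over time; top concentration of the series differs between compounds; % is set by controls: 0 for no effect and ±100 for the full control effect; nearly all actives have a fitted effect of over 35% in size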
Ubiquitin carboxyl-terminal hydrolase 1 (Homo sapiens), sequence (O94782 whole entry, looked up): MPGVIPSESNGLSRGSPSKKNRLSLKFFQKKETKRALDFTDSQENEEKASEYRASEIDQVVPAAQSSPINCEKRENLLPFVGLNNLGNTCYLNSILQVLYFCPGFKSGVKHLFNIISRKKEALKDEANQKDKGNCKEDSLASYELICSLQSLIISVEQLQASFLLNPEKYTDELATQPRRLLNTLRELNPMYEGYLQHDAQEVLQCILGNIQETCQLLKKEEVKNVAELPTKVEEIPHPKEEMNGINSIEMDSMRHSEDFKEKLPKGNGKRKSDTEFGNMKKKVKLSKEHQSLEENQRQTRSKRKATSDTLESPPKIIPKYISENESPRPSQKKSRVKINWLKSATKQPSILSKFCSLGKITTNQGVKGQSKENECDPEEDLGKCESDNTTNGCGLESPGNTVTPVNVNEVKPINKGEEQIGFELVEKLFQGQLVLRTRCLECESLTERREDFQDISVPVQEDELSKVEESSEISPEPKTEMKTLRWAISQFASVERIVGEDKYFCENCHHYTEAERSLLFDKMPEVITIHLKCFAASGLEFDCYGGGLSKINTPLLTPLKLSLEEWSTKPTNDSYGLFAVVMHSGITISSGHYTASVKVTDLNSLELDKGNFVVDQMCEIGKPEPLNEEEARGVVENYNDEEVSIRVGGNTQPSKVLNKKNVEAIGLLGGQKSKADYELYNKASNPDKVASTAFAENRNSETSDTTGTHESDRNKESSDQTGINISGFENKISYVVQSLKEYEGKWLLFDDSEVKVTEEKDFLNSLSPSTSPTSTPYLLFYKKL
How it was run: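 Enzyme-free wells gave the negative control, while test wells held 1nM USP1/UAF1 preincubated with compound for 15 min at room temperature. Ub-Rho at 150nM final started the reaction, and fluorescence at 480/540 nm was recorded kinetically.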

[2] = molecular target: Luciferin 4-monooxygenase (Photinus pyralis) (UniProt P08659); test: Biochemical firefly luciferase enzyme assay for NPC (AID 624030);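 note: purified P. pyralis luciferase at 10 nM with luciferin and ATP substrate; 0% = DMSO and -100% = full luciferase inhibition by PTC124 control; nearly all actives have a fitted effect of over 70% in size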
Luciferin 4-monooxygenase (Photinus pyralis), sequence (P08659 whole entry, looked up): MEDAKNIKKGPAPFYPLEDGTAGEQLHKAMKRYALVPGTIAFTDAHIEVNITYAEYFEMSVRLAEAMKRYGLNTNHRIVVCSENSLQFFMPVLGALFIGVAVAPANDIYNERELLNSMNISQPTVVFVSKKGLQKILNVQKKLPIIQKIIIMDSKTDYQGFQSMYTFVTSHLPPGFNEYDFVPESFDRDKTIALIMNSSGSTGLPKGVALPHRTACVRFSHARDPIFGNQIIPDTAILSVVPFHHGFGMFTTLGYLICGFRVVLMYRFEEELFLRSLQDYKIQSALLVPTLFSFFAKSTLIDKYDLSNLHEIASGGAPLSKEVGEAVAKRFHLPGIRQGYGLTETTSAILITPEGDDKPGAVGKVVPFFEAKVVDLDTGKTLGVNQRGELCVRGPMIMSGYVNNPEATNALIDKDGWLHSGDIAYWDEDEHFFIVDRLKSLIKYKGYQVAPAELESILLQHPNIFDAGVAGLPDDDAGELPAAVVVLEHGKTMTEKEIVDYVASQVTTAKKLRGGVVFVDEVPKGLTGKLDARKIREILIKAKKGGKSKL
How it was run: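 Counter-screen for direct inhibition of the luciferase enzyme by approved-drug library compounds, run at 10 nM enzyme in 50 mM Tris acetate (final). Luminescence was read within 5 min of enzyme-buffer addition and normalized to PTC124 versus DMSO (0%).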

[3] = S16 Schwann cell viability assay (CellTiter-Glo assay) (AID 624031);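 note: cellular ATP luminescence as a viability measure; plate controls were DMSO-treated cells for no effect and cell-free wells for full effect; nearly all actives have a fitted effect of over 70% in size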
How it was run: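 This viability control uses native rat S16 Schwann cells grown in DMEM plus 10% FBS. After a 24 h compound treatment at 37 °C, CellTiter-Glo luminescence reports ATP content, scaled against DMSO-treated and cell-free wells.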

[4] = S16 Schwann cell PMP22 intronic element firefly luciferase assay (AID 624032);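 note: plate controls were DMSO for no effect and PTC124 positive control mean for full effect; nearly all actives have a fitted effect of over 30% in size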
How it was run: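 Rat S16 Schwann cells stably carrying a PMP22 intronic element-driven Fluc reporter were seeded overnight, then exposed to compounds for 24 h at 37 °C. Luminescence was normalized to PTC124 (positive control) and DMSO (0% activity).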

[5] = S16 Schwann cell PMP22 intronic element beta-lactamase assay (AID 624044; calls by dose curve;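 note: 0% = DMSO and -100% = potassium clavulanate positive control; nearly all actives have a fitted effect of over 15% in size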)
How it was run: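 Rat S16 Schwann cells with beta-Lac driven by a PMP22 intronic element, compound-treated 24 h at 37 °C. LiveBLAzer FRET B/G read: 460 nm normalized to potassium clavulanate vs DMSO; 535 nm FRET as viability; concentration-effect curves classified.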

[6] = qHTS profiling for inhibitors of Plasmodium falciparum proliferation (AID 504749);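 note: 0% = DMSO vehicle and full inhibition = artemisinin control; nearly all actives have a fitted effect of over 60% in size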; settings: P. falciparum in erythrocytes, SYBR Green DNA, 72 h, at 28.7 µM (top of the series)
How it was run: (§1)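 Parasite proliferation within erythrocytes, 72 h exposure. Endpoint: SYBR Green I fluorescence after overnight lysis at room temperature. Controls: 0.29 uM artemisinin, DMSO.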

3D7 = test: as above; settings: P. falciparum in erythrocytes, SYBR Green DNA, 72 h; series mostly up to 28.7 µM
How it was run: as §1

7G8 = test: as above; settings: P. falciparum in erythrocytes, SYBR Green DNA, 72 h; series mostly up to 28.7 µM
How it was run: as §1

AA1029 = test: as above; settings: P. falciparum in erythrocytes, SYBR Green DNA, 72 h; series mostly up to 28.7 µM
How it was run: as §1

AS120 = test: as above; settings: P. falciparum in erythrocytes, SYBR Green DNA, 72 h; series mostly up to 28.7 µM
How it was run: as §1

ATS189 = test: as above; settings: P. falciparum in erythrocytes, SYBR Green DNA, 72 h; series mostly up to 28.7 µM
How it was run: as §1

ATS95 = test: as above; settings: P. falciparum in erythrocytes, SYBR Green DNA, 72 h; series mostly up to 28.7 µM
How it was run: as §1

C2A = test: as above; settings: P. falciparum in erythrocytes, SYBR Green DNA, 72 h; series mostly up to 28.7 µM
How it was run: as §1

CP185 = test: as above; settings: P. falciparum in erythrocytes, SYBR Green DNA, 72 h; series mostly up to 28.7 µM
How it was run: as §1

CP191 = test: as above; settings: P. falciparum in erythrocytes, SYBR Green DNA, 72 h; series mostly up to 28.7 µM
How it was run: as §1

CP192 = test: as above; settings: P. falciparum in erythrocytes, SYBR Green DNA, 72 h; series mostly up to 28.7 µM
How it was run: as §1

CP194 = test: as above; settings: P. falciparum in erythrocytes, SYBR Green DNA, 72 h; series mostly up to 28.7 µM
How it was run: as §1

CP201 = test: as above; settings: P. falciparum in erythrocytes, SYBR Green DNA, 72 h; series mostly up to 28.7 µM
How it was run: as §1

CP203 = test: as above; settings: P. falciparum in erythrocytes, SYBR Green DNA, 72 h; series mostly up to 28.7 µM
How it was run: as §1

CP211 = test: as above; settings: P. falciparum in erythrocytes, SYBR Green DNA, 72 h; series mostly up to 28.7 µM
How it was run: as §1

CP215 = test: as above; settings: P. falciparum in erythrocytes, SYBR Green DNA, 72 h; series mostly up to 28.7 µM
How it was run: as §1

CP217 = test: as above; settings: P. falciparum in erythrocytes, SYBR Green DNA, 72 h; series mostly up to 28.7 µM
How it was run: as §1

CP237 = test: as above; settings: P. falciparum in erythrocytes, SYBR Green DNA, 72 h; series mostly up to 28.7 µM
How it was run: as §1

CP238 = test: as above; settings: P. falciparum in erythrocytes, SYBR Green DNA, 72 h; series mostly up to 28.7 µM
How it was run: as §1

CP247 = test: as above; settings: P. falciparum in erythrocytes, SYBR Green DNA, 72 h; series mostly up to 28.7 µM
How it was run: as §1

CP250 = test: as above; settings: P. falciparum in erythrocytes, SYBR Green DNA, 72 h; series mostly up to 28.7 µM
How it was run: as §1

CP252 = test: as above; settings: P. falciparum in erythrocytes, SYBR Green DNA, 72 h; series mostly up to 28.7 µM
How it was run: as §1

CP256 = test: as above; settings: P. falciparum in erythrocytes, SYBR Green DNA, 72 h; series mostly up to 28.7 µM
How it was run: as §1

CP260 = test: as above; settings: P. falciparum in erythrocytes, SYBR Green DNA, 72 h; series mostly up to 28.7 µM
How it was run: as §1

CP262 = test: as above; settings: P. falciparum in erythrocytes, SYBR Green DNA, 72 h; series mostly up to 28.7 µM
How it was run: as §1

CP265 = test: as above; settings: P. falciparum in erythrocytes, SYBR Green DNA, 72 h; series mostly up to 28.7 µM
How it was run: as §1

CC(C)C[C@H](NC(=O)[C@@H](Cc1c[nH]c2ccccc12)NC(=O)[C@@H](Cc1ccc(O)cc1)NC(=O)[C@@H](CO)NC(=O)[C@@H](Cc1c[nH]c2ccccc12)NC(=O)C(Cc1cnc[nH]1)NC(=O)C1CCC(=O)N1)C(=O)N[C@@H](CCCN=C(N)N)C(=O)N1CCC[C@@H]1C(=O)NCC(N)=O (some centres not stated)
inactive: Potency [1] | Potency [2] | Potency [3] | Potency [4] | Potency [5] | activity, negative = inhibition ([6]; parasite line A) 17.3% | activity, negative = inhibition ([6]; parasite line B) 2.16% | Potency (3D7) | Potency (7G8) | Potency (AA1029) | Potency (AS120) | Potency (ATS189) | Potency (ATS95) | Potency (C2A) | Potency (CP185) | Potency (CP191) | Potency (CP192) | Potency (CP194) | Potency (CP201) | Potency (CP203) | Potency (CP211) | Potency (CP215) | Potency (CP217) | Potency (CP237) | Potency (CP238) | Potency (CP247) | Potency (CP250) | Potency (CP252) | Potency (CP256) | Potency (CP260) | Potency (CP262) | Potency (CP265)

Reference: PubChem BioAssay (NCATS)
